Screening results as filed in PubChem.
ClpP mod: qHTS Assay for Activators of ClpP; AID 651965, 2013; Potency, µM (series often up to 57.5 µM), inactives show at the highest dose activity change, negative = active; purified B. subtilis ClpP, FRET peptide cleavage, 20 min; hit rate 1.9% among 340,000; active means well fitted falling curve with a large enough effect; inconclusive means small, poorly fitted or top-dose-only effect; inactive means no such curve, though single readings can be large or run the other way; further: potency means the concentration at half of the fitted maximal effect; the source files actives as falling curves though it sought activators and does not explain the sign; nearly all actives have a fitted effect of over 65% in size
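ClpP 10 microg/mL final, pH 8 Tris/KCl buffer with BSA, glycerol, Tween-20; compound pinned in; FRET-FV substrate; RT 20 min; Ex320/Em430; ΔFRET vs ADEP 5.8 microM, DMSO, no enzyme.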
TCR act: T cell receptor activation; primary human leukocytes, anti-CD3, IL-2 HTRF, 48 h; Potency, µM (top dose mostly 9.22 µM), without a hit: at the top dose activation of IL-2 secretion, hits mostly activators; 330,000 tested, under 10 active; AID 504894; further: % of control where 0% means no effect
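Human primary leukocytes + a-CD3 beads + cpd, 48 hr; IL-2 in supernatant by HTRF (ex 320nm / em 665nm). No co-stimulatory signal supplied.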
Sfp PPTase inh: blocks B. subtilis Sfp PPTase activity | Biochemical Sfp PPTase activity, qHTS | hit rate 3.5% among 310,000 | Q9F4F7 | Potency, µM, for the others: largest response in the series, negative = inhibition, actives largely listed as inhibitors;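 further: the enzyme is Sfp with the accession as filed and its product quenches rhodamine fluorescence; potency means the concentration at half of the fitted maximal effect; 0% = enzyme reaction without inhibitor and -100% = no enzyme wells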
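Buffer: 50 mM Hepes-Na pH 7.6, 10 mM MgCl2, 0.01% Nonidet P-40, 0.01% BSA. Enzyme 15 nM, pre-exposed to compound 15 min; substrates then added and fluorescence change tracked over 30 min.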
uPA generation: inhibitors of cell surface uPA generation; cell surface uPA generation assay, qHTS; Potency, µM (top dose mostly 38.3 µM), for the others: top-dose activity change, negative = inhibition, usual class: inhibitors; hit rate 0.31% among 330,000; AID 540303; active means well fitted inhibition curve with a large enough effect; inconclusive means small, poorly fitted or top-dose-only effect; inactive means no such curve, though single readings can be large or run the other way; tested in mouse RAW 264.7 cells; further: potency means the concentration at half of the fitted maximal effect; on the % scale 0 is the no-effect control and ±100 the full control effect; nearly all actives have a fitted effect of over 55% in size
Starred values were filed as active, the others as inactive; ! = not confirmed by another sample; [ ] = remark or other dose. In the library only some 4.2% were active in any assay of this set; here they are far more common. Unless noted, the call rests on the fitted dose curve; in most records, active means well fitted curve in the direction sought with a large enough effect; inconclusive means small, poorly fitted or top-dose-only effect, or another doubt; inactive means no such curve, though single readings can be large; an effect the other way counts as inactive or inconclusive.

Results for O=S(=O)(N/N=C\c1ccc(-c2ccccc2Cl)o1)c1ccccc1 ?
ClpP mod: 2%; TCR act: 0%[46.1 µM]; Sfp PPTase inh: 45µM*; uPA generation: 0%

How did CCCCCCCCCCCCCCCCCCN(CCCCCCCCCCCCCCCCCC)c1ccccc1 do in these assays?
ClpP mod: 0%

How did CSc1ccc(CCNC(=O)Cn2ncn3c(cc4ccccc43)c2=O)cc1 do in these assays?
ClpP mod: 20µM*

How did S=C(c1ccc(-c2cccc(Cl)c2)o1)N1CCOCC1 do in these assays?
ClpP mod: -1%; Sfp PPTase inh: 20µM*; uPA generation: -11%

Results for CCOc1cc(/C=N/NC(=O)CNc2cccc(C)c2)ccc1OC(=O)c1ccccc1 ?
ClpP mod: 10µM*; TCR act: 4%; Sfp PPTase inh: 4%; uPA generation: -1%

What do the screens show for `Cc1nonc1CN(C)C(=O)c1cc(COc2ccc(F)cc2Cl)on1`?
ClpP mod: -2%; TCR act: 13%; Sfp PPTase inh: -6%; uPA generation: -4%

What do the screens show for `C=CCN1C(=O)/C(=C2/Sc3ccccc3N2CC)SC1=S`?
TCR act: 6%; Sfp PPTase inh: 6%; uPA generation: 7%

What do the screens show for `CN(C)/C=N/C(=S)Nc1ccccc1Cl`?
TCR act: -43%; Sfp PPTase inh: 50µM*; uPA generation: -2%

Results for CCCN(CCC)C(=O)Cn1c(=O)n(-c2ccc(OC)cc2OC)c(=O)c2c3c(sc21)CCC3 ?
ClpP mod: -1%

Results for CN1CC(=O)N2C(c3ccc(Cl)cc3)c3[nH]c4ccccc4c3C[C@H]2C1=O (some centres undefined) ?
ClpP mod: 0%; TCR act: -7%; Sfp PPTase inh: -5%; uPA generation: 5.6µM*

How did COc1cccc(Nc2nnc(SCC3CCCCO3)s2)c1 (centres undefined) do in these assays?
ClpP mod: -1%; TCR act: 0%; Sfp PPTase inh: 5%; uPA generation: -5%

Results for CCN(CC)c1ccc(C(=O)O)cc1 ?
ClpP mod: -3%; TCR act: -8%[46.1 µM]; Sfp PPTase inh: 0%; uPA generation: -13%

Results for CC(C)NC(=O)C1(C#N)C=C1c1ccccc1 (centres undefined) ?
ClpP mod: -2%

What do the screens show for `Cc1cc2n(n1)CCCN2C(=O)Nc1ccc(C)c(Cl)c1`?
ClpP mod: 1%

What do the screens show for `Cc1cn(C)c(CC(=O)NCc2cccc(Cl)c2)c1C(=O)O`?
ClpP mod: -2%

What do the screens show for `CC(C)C(c1nnnn1C1CCCCC1)N1CCc2ccccc2C1` (centres undefined)?
ClpP mod: 0%; TCR act: -1%; Sfp PPTase inh: -16%; uPA generation: -6%

What do the screens show for `c1ccc(OCc2nnc3sc(C4COc5ccccc5O4)nn23)cc1` (centres undefined)?
ClpP mod: 1%; TCR act: 7%; Sfp PPTase inh: 25µM*; uPA generation: -3%

Results for COc1cccc(CNC(=O)CCCCCn2c(=S)[nH]c3ccc(N4CCOCC4)cc3c2=O)c1 ?
TCR act: -4%[46.1 µM]; Sfp PPTase inh: 79µM*

What do the screens show for `CC(C)(C)S(=O)(=O)c1ccc2nc3c(n2c1)CCCC3`?
ClpP mod: 28µM*; TCR act: 2%; Sfp PPTase inh: 18%; uPA generation: -2%

How did Oc1cc2c(cc1O)[C@H](c1ccccc1)CNCC2 do in these assays?
Sfp PPTase inh: 79µM*

What do the screens show for `COc1cc(C(=O)NC(=S)NNC(=O)c2cnccn2)cc(OC)c1OC`?
ClpP mod: -2%; TCR act: 1%[46.1 µM]; Sfp PPTase inh: 7%; uPA generation: 10µM*

Results for CCOc1c2c(c(-c3ccc4c(c3)OCO4)c3cc(OC)c(OC)cc13)C(=O)OC2 ?
ClpP mod: 4%

How did COc1cccc(OC)c1C(=O)Nc1ccc(-c2nc3ncccc3o2)cc1 do in these assays?
ClpP mod: 28µM*
